Source: PubChem BioAssay AID1159580 (chemical genetic matrix, 2015)
Values joined by “and” are separate entries in the source; they are usually repeats but may differ in a detail not shown here. Equal entries are not always repeated. Screen size: about 5,500 compounds; about 2,000 (36%) were called active. Not shown: some 18% with an inconclusive outcome. Rule as the data show it: active = normalized growth mostly below about 0.91 (no sharp cut-off); inconclusive = no clear call, values can overlap the other calls; inactive = mostly above about 0.92. Some of the results follow.

Assay: chemical genetic growth profiling, strain panel (AID 1159580);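 also: tested at 20 µM; growth read once vehicle control cultures reached saturation at 30 °C; 1 = growth at the plate median or of vehicle wells; lower values mean less growth of the strain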
Details: S. cerevisiae deletion strains, growth OD

Measured: normalized growth

COc1ccc(CN(CCN(C)C)c2ccccn2)cc1
inactive: locus YAL013W, strain DEP1, active compounds read low 0.971 | locus YAL021C, strain ccr4, active compounds read low 1.01 | locus YAL026C, strain drs2, active compounds read low 1.03 | locus YAL030W, strain snc1, active compounds read low 0.999 | locus YAL040C, strain CLN3, active compounds read low 0.955 | locus YBL061C, strain skt5, active compounds read low 1.01 | locus YBR009C, strain hhf1, active compounds read low 0.986 | locus YBR021W, strain FUR4, active compounds read low 0.995 | locus YBR023C, strain chs3, active compounds read low 1.03 | locus YBR171W, strain sec66, active compounds read low 1.02 | locus YBR229C, strain ROT2, active compounds read low 0.991 | locus YBR231C, strain swc5, active compounds read low 1.02 | locus YBR279W, strain paf1, active compounds read low 1.01 | locus YCL011C, strain gbp2, active compounds read low 1.03 | locus YCL016C, strain dcc1, active compounds read low 1.03 | locus YCL029C, strain bik1, active compounds read low 0.989 | locus YCL061C, strain MRC1 (second series), active compounds read low 0.986 | locus YCL069W, strain vba3, active compounds read low 1.01 | locus YCR088W, strain abp1, active compounds read low 1.02 | locus YDL005C, strain med2, active compounds read low 1.03 | locus YDL035C, strain GPR1, active compounds read low 0.996 | locus YDL040C, strain nat1, active compounds read low 1.01 | locus YDL074C, strain BRE1, active compounds read low 1.01 | locus YDL101C, strain DUN1, active compounds read low 0.993 | locus YDL134C, strain PPH21, active compounds read low 0.995 | locus YDL185W, strain tfp1, active compounds read low 0.951 | locus YDL192W, strain arf1, active compounds read low 0.978 | locus YDR001C, strain nth1, active compounds read low 1.01 | locus YDR069C, strain doa4, active compounds read low 1.01 | locus YDR101C, strain arx1, active compounds read low 0.982 | locus YDR137W, strain rgp1, active compounds read low 1.04 | locus YDR150W, strain NUM1, active compounds read low 1.02 | locus YDR159W, strain sac3, active compounds read low 0.992 | locus YDR162C, strain NBP2, active compounds read low 0.992 | locus YDR195W, strain ref2 0.966 | locus YDR297W, strain sur2, active compounds read low 1.01 | locus YDR318W, strain mcm21, active compounds read low 0.989 | locus YDR334W, strain swr1, active compounds read low 1 | locus YDR335W, strain msn5, active compounds read low 1.03 | locus YDR363W, strain ESC2, active compounds read low 1 | locus YDR388W, active compounds read low 0.998 | locus YDR392W, strain spt3, active compounds read low 1.04 | locus YDR502C, strain sam2, active compounds read low 0.979 | locus YEL003W, strain gim4, active compounds read low 1.02 | locus YEL037C, strain rad23, active compounds read low 1.01 | locus YEL061C, strain CIN8 (second series), active compounds read low 1.02 | locus YEL061C, strain CIN8, active compounds read low 0.999 | locus YER002W, strain NOP16, active compounds read low 1 | locus YER015W, strain faa2, active compounds read low 1.03 | locus YER016W, strain bim1, active compounds read low 1.02 | locus YER110C, active compounds read low 0.968 | locus YER111C, strain swi4, active compounds read low 1.01 | locus YER155C, strain BEM2 (second series), active compounds read low 1.02 | locus YER155C, strain BEM2, active compounds read low 0.983 | locus YER167W, strain BCK2, active compounds read low 1 | locus YFR010W, strain ubp6, active compounds read low 1 | locus YGL078C, strain dbp3, active compounds read low 0.998 | locus YGL086W, strain mad1, active compounds read low 0.988 | locus YGL167C, strain pmr1, active compounds read low 1.02 | locus YGL173C, strain kem1, active compounds read low 1.02 | locus YGL227W, strain vid30, active compounds read low 1.01 | locus YGL240W, strain doc1, active compounds read low 0.991 | locus YGL248W, strain PDE1, active compounds read low 0.999 | locus YGL253W, strain hxk2, active compounds read low 1.03 | locus YGR078C, strain PAC10, active compounds read low 0.983 | locus YGR135W, strain pre9, active compounds read low 0.988 | locus YGR229C, strain SMI1, active compounds read low 1.01 | locus YGR252W, strain gcn5, active compounds read low 1.12 | locus YHR013C, strain ard1, active compounds read low 1.08 | locus YHR027C, strain rpn1, active compounds read low 1.02 | locus YHR030C, strain SLT2, active compounds read low 0.992 and 1.05 | locus YHR079C, strain IRE1 (second series), active compounds read low 0.987 | locus YHR079C, strain IRE1, active compounds read low 1.06 | locus YHR094C, strain hxt1, active compounds read low 0.981 | locus YHR129C, strain ARP1, active compounds read low 1 | locus YHR142W, strain chs7, active compounds read low 1.05 | locus YHR200W, strain rpn10, active compounds read low 0.993 | locus YIL066C, strain RNR3, active compounds read low 0.995 | locus YIL073C, strain SPO22, active compounds read low 0.916 | locus YIL125W, strain kgd1, active compounds read low 0.973 | locus YIR030C, strain dcg1, active compounds read low 0.99 | locus YJL092W, strain hpr5, active compounds read low 1.02 | locus YJL095W, strain BCK1 (second series), active compounds read low 1 | locus YJL095W, strain BCK1, active compounds read low 1.01 and 1.03 | locus YJL115W, strain asf1, active compounds read low 1.02 | locus YJL129C, strain trk1, active compounds read low 1.03 | locus YJL134W, strain LCB3, active compounds read low 0.989 | locus YJL154C, strain vps35, active compounds read low 1.02 | locus YJL164C, strain tpk1, active compounds read low 1.02 | locus YJL166W, strain qcr8, active compounds read low 1.01 | locus YJL168C, strain set2, active compounds read low 0.993 | locus YJL187C, strain SWE1 (second series), active compounds read low 0.985 | locus YJR043C, strain POL32, active compounds read low 1.01
